Assay outcomes from PubChem.
Compounds with a hit are over-represented: about 28% of the library has one in this group of screens.
CYP2C9 inhib = blocks human cytochrome P450 2C9. P11712. CYP2C9 Supersomes, luciferin-H conversion, luminescence. inhibition, % at 5 µM. 96,000 tested, 20% active;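 active = blocking of liver enzyme CYP2C9 beyond about 50% at 5 µM, limit read from the data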
CYP2C9 activ = activators of human CYP2C9; P11712; recombinant CYP2C9, luciferin-H conversion, luminescence; stronger effect = higher value; factor 1 = untreated enzyme, 0 = blocked; activation factor at 5 µM; 96,000 tested, 1.4% active;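 active = activation factor of 2 or more for CYP2C9 at a 5 µM dose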
Pyk2 oligo antag = blocks oligomerization of human Pyk2 in cells | Q14289 | Q293 cells, Pyk2 FERM NanoBiT luminescence; stronger effect = lower value | z-score (the deposit names both 25 µM and 10 µM) | 99,000 tested, 0.83% active | AID 1347419;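 active = Z-score of -3 or lower, scaled per plate to the spread of control and sample wells; inactive = z-score above -3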;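 also: negative z-score means lost luminescence so less FERM oligomerization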
Target sequence (Q14289 whole entry, looked up): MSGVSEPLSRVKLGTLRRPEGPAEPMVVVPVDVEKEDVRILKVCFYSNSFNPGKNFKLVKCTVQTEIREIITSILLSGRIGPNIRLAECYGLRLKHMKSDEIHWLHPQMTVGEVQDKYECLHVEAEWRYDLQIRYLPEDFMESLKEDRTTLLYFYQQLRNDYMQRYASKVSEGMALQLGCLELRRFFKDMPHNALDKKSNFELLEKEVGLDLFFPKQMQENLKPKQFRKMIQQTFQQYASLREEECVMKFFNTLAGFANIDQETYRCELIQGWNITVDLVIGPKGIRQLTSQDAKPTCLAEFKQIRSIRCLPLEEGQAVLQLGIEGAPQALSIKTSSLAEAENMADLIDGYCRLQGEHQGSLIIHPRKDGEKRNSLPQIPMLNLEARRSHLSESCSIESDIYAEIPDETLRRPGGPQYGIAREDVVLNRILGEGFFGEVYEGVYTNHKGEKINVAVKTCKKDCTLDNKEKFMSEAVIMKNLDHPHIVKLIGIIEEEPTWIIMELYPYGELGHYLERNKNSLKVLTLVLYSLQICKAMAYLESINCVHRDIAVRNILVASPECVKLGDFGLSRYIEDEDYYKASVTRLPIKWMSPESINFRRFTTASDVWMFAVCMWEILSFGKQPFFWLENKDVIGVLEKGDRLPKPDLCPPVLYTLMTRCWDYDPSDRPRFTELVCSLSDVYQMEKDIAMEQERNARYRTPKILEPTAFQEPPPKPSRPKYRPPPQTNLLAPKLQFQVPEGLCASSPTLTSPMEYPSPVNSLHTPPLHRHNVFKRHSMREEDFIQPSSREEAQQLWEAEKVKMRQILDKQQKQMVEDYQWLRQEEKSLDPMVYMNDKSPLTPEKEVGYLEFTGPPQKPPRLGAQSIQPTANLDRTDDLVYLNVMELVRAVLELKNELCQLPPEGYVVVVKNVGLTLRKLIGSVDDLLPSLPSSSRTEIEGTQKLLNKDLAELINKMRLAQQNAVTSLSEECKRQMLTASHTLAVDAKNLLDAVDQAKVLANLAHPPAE
CYP2C19 inhib = inhibitors of human CYP2C19; P33261; CYP2C19 Supersomes, luciferin-H EGE luminescence, 30 min; inhibition, % at 5 µM; 96,000 tested, 21% active;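 active = CYP2C19 inhibition above a set limit at 5 µM in the primary screen, cut at about 50% in these data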
CYP2C19 activ = activators of human cytochrome P450 2C19 | P33261 | recombinant CYP2C19, luciferin-H EGE luminescence; stronger effect = higher value; 0 = fully inhibited enzyme, 1 = untreated enzyme | activation factor at 5 µM | 96,000 tested, under 10 active | AID 1025;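 active = activation factor of at least 2 at 5 µM in the primary screen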
Hits are given with their value; 0 = inactive; - = not tested or not shown.

SMILES	CYP2C9 inhib	CYP2C9 activ	Pyk2 oligo antag	CYP2C19 inhib	CYP2C19 activ
CCCC(=O)Nc1cc(Cl)ccc1N1CCN(C(=O)CC)CC1	85	0	0	86	0
COc1cc2c(cc1NC(=O)CSc1ccc(C)cc1)oc1ccccc12	0	0	0	0	0
COc1cc(-c2nnc(COC(=O)c3cc(C)nc4ccc(C)cc34)o2)cc(OC)c1OC	88.2	0	0	89.7	0
O=C(NC(Cc1ccccc1)C(=O)O)/C(=C\c1ccc(F)cc1)NC(=O)c1ccccc1 (stereo not drawn)	0	0	0	0	0
CCn1c(SCc2nc3ccccc3[nH]2)nnc1-c1cnccn1	0	0	0	91	0
O=S(=O)(c1cccc(-c2nnc(-c3cccnc3)o2)c1)N1CCCCC1	-	-	0	-	-
Cc1cc(C)n(-c2ccc(C(=O)OCc3nnc(-c4ccccc4)o3)cc2)n1	0	0	0	0	0
CCn1c(SCC(=O)NCCOc2ccccc2)nc2ccccc2c1=O	57	0	0	69	0
Cc1ccccc1NC(=O)CN1C(=O)NC2(CCCCC2)C1=O	0	0	0	0	0
COC(=O)Cn1nnc(-c2cccc(OC)c2)n1	0	0	0	0	0
O=C(/C=C/c1ccc(OC2CSC2)cc1)c1ccccc1	0	0	0	61.0	0
Cc1occc1-c1nnc(SCC(=O)N2CCCc3ccccc32)n1Cc1ccco1	50	0	0	67	0
COc1ccc(N2CCN(c3oc(COc4ccc(Cl)cc4)nc3C#N)CC2)cc1	50.1	0	0	0	0
CC(C)(C)c1ccc(S(=O)(=O)NCC(=O)Nc2sc3c(c2C(N)=O)CCCC3)cc1	55.0	0	0	0	0
O=c1[nH]nnc2sc3c(c12)CCCC3	-	-	0	-	-
CC1CN(C(=S)NC(=O)c2ccc([N+](=O)[O-])cc2)CC(C)O1 (stereo not drawn)	0	0	0	0	0
COc1ccc(CC(CC(=O)O)C(=O)Nc2ccccc2)cc1 (stereo not drawn)	0	0	0	0	0
CCOCCn1c(SCc2ccc(C)cc2)nc2c1c(=O)[nH]c(=O)n2C	0	0	-	69.5	0
CN1CCN(CC(=O)Nc2nc(-c3ccccc3)cs2)CC1	0	0	0	0	0
CCOC(=O)c1ccccc1NC(=O)CSc1nnc(Cc2cccn2C)n1-c1ccc(C)cc1	89	0	0	56	0
CC(=O)c1ccc(NC(=O)c2ccn[nH]2)cc1	69.0	0	0	0	0
CCOC(=O)c1c(NC(=O)CSc2nc3ccccc3s2)sc(C(C)=O)c1C	77.6	0	0	0	0
Cc1ccc(C(C)C)c(OCCN2C(=O)NC(C)(C)C2=O)c1	0	0	0	77	0
CC(C)CC(C(=O)Nc1oc(-c2ccccc2)c(-c2ccccc2)c1C#N)N1C(=O)c2ccccc2C1=O (stereo not drawn)	-	-	-3.7	-	-
Cc1cc(NC(=O)c2cc3nc4c(c(C(F)(F)F)n3n2)CCc2ccccc2-4)no1	0	0	-	0	0
SMILES	CYP2C9 inhib	CYP2C9 activ	Pyk2 oligo antag	CYP2C19 inhib	CYP2C19 activ
O=C(O)c1ccccc1NS(=O)(=O)c1ccccc1C(F)(F)F	66	0	0	0	0
CCOC(=O)c1sc(NC(=O)c2cccs2)cc1C	65	0	0	0	0
COc1ccc(C2CC(=O)C(C=NCCN3CCOCC3)=C(O)C2)cc1 (stereo not drawn)	-	-	0	-	-
Cn1c(Sc2ccc(C(F)(F)F)cc2[N+](=O)[O-])nnc1-c1ccccc1	0	2	0	0	0
COc1ccc(CCNC(=O)C2CCN(S(=O)(=O)N3CCC4(CC3)OCCO4)CC2)cc1OC	-	-	0	-	-
C=CCn1c(SCC(=O)Nc2nnc(CC)s2)nnc1-c1ccco1	0	0	0	0	0
CCC(=O)Nc1ccc(S(=O)(=O)N2CCc3ccccc3C2)cc1	0	0	-	86	0
O=C(c1ccc2nc(N3CCOCC3)sc2c1)N1CCC(Cc2ccccc2)CC1	0	0	-	80	0
O=S(=O)(Nc1nnc(-c2ccccc2)s1)c1ccc(Cl)cc1	99	0	0	83	0
Cc1ccc(NC2=NCCCCC2)cc1C	0	0	0	0	0
CC1CCCCN1Cc1c(C#N)c2ccccc2n1C (stereo not drawn)	0	0	0	52	0
CC1CCN(C(=O)CN(C)S(=O)(=O)c2cccc3nsnc23)CC1	0	0	0	0	0
O=C(Nc1ccc(Cl)c(C(F)(F)F)c1)NC1CC2CCCC(C1)N2C1CC1 (stereo not drawn)	-	-	0	-	-
